In PubChem BioAssay AID1159580 (chemical genetic matrix, 2015):
Several values for one entry are separate records, joined by “and”; a condition that tells them apart may be missing. Equal values may be shown once. Among all 5,500 compounds or so, about 2,000 (36%) were called active. Not shown: some 18% with an inconclusive outcome. No stated cut-off is given here; in the data, active means normalized growth mostly below about 0.91 (no sharp cut-off); inconclusive means no clear call, values can overlap the other calls; inactive means mostly above about 0.92. The list shows a part of the results.

Experiment: chemical genetic growth profiling, strain panel (AID 1159580);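 further: tested at 20 µM; growth read once vehicle control cultures reached saturation at 30 °C; 1 = growth at the plate median or of vehicle wells; lower values mean less growth of the strain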
Conditions: S. cerevisiae deletion strains, growth OD

Measured: normalized growth

COC(=O)C[C@H]1C(C)(C)[C@@H](OC(C)=O)[C@@H]2CC3=C4CC(=O)O[C@@H](c5ccoc5)[C@]4(C)CCC3[C@@]1(C)C2=O (stereo partly specified)
inactive: locus YAL021C, strain ccr4, hits give low values 1.04 | locus YAL026C, strain drs2, hits give low values 0.998 | locus YAL030W, strain snc1, hits give low values 0.996 | locus YBL061C, strain skt5, hits give low values 0.991 | locus YBR009C, strain hhf1, hits give low values 1 | locus YBR021W, strain FUR4, hits give low values 1.01 | locus YBR023C, strain chs3, hits give low values 1 | locus YBR171W, strain sec66, hits give low values 0.996 | locus YBR229C, strain ROT2, hits give low values 0.997 | locus YBR231C, strain swc5, hits give low values 0.971 | locus YBR279W, strain paf1, hits give low values 0.999 | locus YCL011C, strain gbp2, hits give low values 1.01 | locus YCL016C, strain dcc1, hits give low values 1.01 | locus YCL029C, strain bik1, hits give low values 0.998 | locus YCL061C, strain MRC1, hits give low values 0.999 | locus YCL069W, strain vba3, hits give low values 0.984 | locus YCR088W, strain abp1, hits give low values 0.995 | locus YDL005C, strain med2, hits give low values 0.991 | locus YDL035C, strain GPR1, hits give low values 0.986 | locus YDL040C, strain nat1, hits give low values 0.995 | locus YDL074C, strain BRE1, hits give low values 0.996 | locus YDL101C, strain DUN1, hits give low values 1.02 | locus YDL185W, strain tfp1, hits give low values 1.01 | locus YDL192W, strain arf1, hits give low values 0.998 | locus YDR001C, strain nth1, hits give low values 0.997 | locus YDR069C, strain doa4, hits give low values 0.982 | locus YDR101C, strain arx1, hits give low values 0.976 | locus YDR137W, strain rgp1, hits give low values 0.997 | locus YDR159W, strain sac3, hits give low values 0.962 | locus YDR162C, strain NBP2, hits give low values 0.983 | locus YDR195W, strain ref2 0.938 | locus YDR297W, strain sur2, hits give low values 0.983 | locus YDR318W, strain mcm21, hits give low values 0.998 | locus YDR334W, strain swr1, hits give low values 0.99 | locus YDR335W, strain msn5, hits give low values 1 | locus YDR388W, hits give low values 1.01 | locus YDR392W, strain spt3, hits give low values 0.963 | locus YDR502C, strain sam2, hits give low values 1 | locus YEL003W, strain gim4, hits give low values 0.978 | locus YEL037C, strain rad23, hits give low values 0.989 | locus YEL061C, strain CIN8 (second series), hits give low values 0.99 | locus YER015W, strain faa2, hits give low values 1 | locus YER016W, strain bim1, hits give low values 0.995 | locus YER110C, hits give low values 1 | locus YER111C, strain swi4, hits give low values 1 | locus YER155C, strain BEM2 (second series), hits give low values 1.01 | locus YER155C, strain BEM2, hits give low values 0.997 | locus YER167W, strain BCK2, hits give low values 0.998 | locus YFR010W, strain ubp6, hits give low values 0.976 | locus YGL078C, strain dbp3, hits give low values 1.01 | locus YGL086W, strain mad1, hits give low values 1.01 | locus YGL167C, strain pmr1, hits give low values 1.01 | locus YGL173C, strain kem1, hits give low values 0.989 | locus YGL227W, strain vid30, hits give low values 0.993 | locus YGL240W, strain doc1, hits give low values 1 | locus YGL248W, strain PDE1, hits give low values 1 | locus YGL253W, strain hxk2, hits give low values 0.913 | locus YGR078C, strain PAC10, hits give low values 1.01 | locus YGR135W, strain pre9, hits give low values 1.02 | locus YGR252W, strain gcn5, hits give low values 1.01 | locus YHR013C, strain ard1, hits give low values 1.01 | locus YHR027C, strain rpn1, hits give low values 1 | locus YHR030C, strain SLT2, hits give low values 1 and 0.993 | locus YHR079C, strain IRE1 (second series), hits give low values 0.996 | locus YHR079C, strain IRE1, hits give low values 0.992 | locus YHR094C, strain hxt1, hits give low values 1 | locus YHR129C, strain ARP1, hits give low values 1.01 | locus YHR142W, strain chs7, hits give low values 0.988 | locus YHR200W, strain rpn10, hits give low values 1.01 | locus YIL066C, strain RNR3, hits give low values 1.01 | locus YIL073C, strain SPO22, hits give low values 1.02 | locus YIL125W, strain kgd1, hits give low values 0.993 | locus YIR030C, strain dcg1, hits give low values 1 | locus YJL092W, strain hpr5, hits give low values 0.996 | locus YJL095W, strain BCK1 (second series), hits give low values 1.01 | locus YJL095W, strain BCK1, hits give low values 1.04 and 0.984 | locus YJL115W, strain asf1, hits give low values 0.997 | locus YJL129C, strain trk1, hits give low values 0.952 | locus YJL134W, strain LCB3, hits give low values 0.998 | locus YJL154C, strain vps35, hits give low values 0.998 | locus YJL164C, strain tpk1, hits give low values 1.03 | locus YJL166W, strain qcr8, hits give low values 1 | locus YJL168C, strain set2, hits give low values 0.995 | locus YJL187C, strain SWE1 (second series), hits give low values 1.03 | locus YJL187C, strain SWE1, hits give low values 1.01 | locus YJR043C, strain POL32, hits give low values 0.987
